For 86 compounds, manual score results are on record in PubChem BioAssay AID623868 (Vanderbilt High Throughput Screening Facility, 2012).

Each structure is given as a SMILES string. Out of some 2,100 compounds screened, about 760 (36%) were called active. These entries were drawn from the full list. Unmarked numbers belong to inactive results.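 How the source made its calls: active means thallium-flux fluorescence traces judged by eye to show enhanced or reduced glutamate response, manual score 1 or -1, so both directions (some results past the limit were not filed as active); inactive means the rest, including fluorescent or raised-baseline compounds.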

A short description of the assay: thallium influx changes without GIRK channels – cell-based, HEK-293 rmGlu8, no GIRK, thallium flux, counter-screen for GIRK activator project, confirmation (AID 623868).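 Further: extra codes mark interference with 3 for fluorescent and 4 for baseline rise.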 As to conditions: thallium flux fluorescence, at 10 µM, actives lie on both sides, codes: 1 enhancer, -1 blocker, 0 none, thallium stimulus containing EC20 glutamate. (In general: The purpose of a counterscreen is to sort out artefacts and off-target activity.)
In the case of `COc1ccc2cc(Br)ccc2c1CC(=O)NC1CC(C)(C)NC(C)(C)C1`, the manual score is 0.

In the case of `CC(C)Sc1oc(-c2ccco2)nc1S(=O)(=O)c1ccccc1`, the manual score is 0.

As for `CCCc1nc2ccccc2c(=O)n1/N=C/c1c(C)[nH]n(-c2ccc(C)cc2)c1=O`, the manual score is 1 (active).

As for `O=C1c2cccc3c(O)ccc(c23)C(=O)N1Cc1ccccc1`, the manual score was 3.

As to `CC(C)Sc1nc2c(c(=O)[nH]1)C(c1cccs1)C1=C(CC(C)(C)CC1=O)N2` (stereo unspecified), the manual score is -1 (active).

Consider `N=c1c2c(ncn1CCN1CCOCC1)Oc1ccc3ccccc3c1C2c1ccccc1` (stereo unspecified), for which the manual score was 0.

Regarding `CCS(=O)(=O)Nc1ccc(-c2nnc(SCC(=O)c3ccc(NC(C)=O)c(OC)c3)o2)cc1`, the manual score is 0.

Turning to `Cc1ccccc1C(=O)NC(=S)Nc1ccc(Oc2ccc(Cl)cc2)cc1`, the manual score was 0.

Regarding `CC(=O)/C(=N\Nc1ccc(Cl)cc1Cl)Sc1cccc2cccnc12`, the manual score is 1 (active).

As for `CCOc1ccc(-c2nc(-c3ccncc3)no2)cc1OCC`, the manual score was 0.

For the compound `O=C(CSc1nc(CCC2CCCC2)nc2ccccc12)NCc1ccc2c(c1)OCO2`, the manual score was 0.5.

In the case of `COc1cc(-c2nnc(CSc3nc4ccccc4s3)o2)cc(OC)c1OC`, the manual score is 0.

With `Cc1ccc(S(=O)(=O)N/N=C/c2ccc(OC3CSC3)cc2)cc1`, the manual score was 0.

In the case of `CC(/C=N/n1c(-c2ccc(Cl)cc2)n[nH]c1=S)=C\c1ccco1`, the manual score is 1 (active).

For `CCCc1cc(-c2n[nH]c(=S)n2Cc2ccccc2)cs1`, the manual score was 1 (active).

Consider `CCN(c1ccccc1)S(=O)(=O)c1ccc(NC(=S)NC(=O)c2ccc(Br)o2)cc1`, for which the manual score was 1 (active).

For `CCOC(=O)c1c(NC(=O)C2C3C=CC(C3)C2C(=O)O)sc2c1CCC(CC)C2` (stereo unspecified), the manual score was 0.

Consider `CCC1(C)OCC(Cn2c3ccccc3c3ccccc32)O1` (stereo unspecified), for which the manual score was 0.

`Cc1cccc(C)c1NC1=NC(=S)N(c2ccc(N(C)C)cc2)C1(C)C`: the manual score is 1 (active).

In the case of `CCCCN1C(=O)c2ccccc2C1C(=O)NC1CCCC1` (stereo unspecified), the manual score is 0.

As to `CC(Nc1nc(N2CCCC2)nc2ccccc12)c1ccccc1` (stereo unspecified), the manual score is 0.

For `CCOC(=O)Cn1c(=O)oc2cc(S(=O)(=O)NCCCc3ccccc3)ccc21`, the manual score was 0.

On to `COc1ccc(N2CCN(c3nc4c(c(=O)n(C)c(=O)n4C)n3Cc3ccccc3)CC2)cc1`, for which the manual score is 0.

In the case of `CC(C)CCn1c(CN2CCN(Cc3ccccc3)CC2)nc2c1c(=O)[nH]c(=O)n2C`, the manual score is 0.

`CCOC(=O)c1ccccc1Nc1cn(C(C)=O)c2ccccc12`: the manual score was 0.

Consider `Cc1ccc(-c2cc(-c3n[nH]c(=S)o3)c3ccccc3n2)cc1`, for which the manual score is 1 (active).

Consider `O=C(Cc1cccs1)Nc1cccnc1`, for which the manual score was 0.

On to `Cc1ccccc1C(=O)NNC(=O)C(=O)Nc1cccc(Cl)c1C`, for which the manual score is 1 (active).

With `Cc1ccc(C)n1-c1ccc(-c2nnco2)cc1`, the manual score was 0.

As to `CC(C)NC(=S)N/N=C/c1cc(Br)ccc1O`, the manual score was 1 (active).

Take `Cc1cccn2c(=O)c(/C=N/O)c(N3CCCC3)nc12`: the manual score is 0.

In the case of `COc1ccccc1C1=Nn2c(nnc2C2CCCCC2)SC1`, the manual score is 0.

For `COc1ccc2c(c1)C(C)=CC(C)(C)N2C(=O)CNCc1ccc2c(c1)OCO2`, the manual score was 0.

`S=c1[nH]nc(-c2ccco2)n1/N=C/c1ccc(Cl)cc1Cl`: the manual score is 1 (active).

Turning to `CCOC(=O)c1c(-c2ccccc2)csc1NC(=S)NC`, the manual score is 1 (active).

Turning to `CCc1cc(C(=O)NNC(=S)Nc2ccccc2C)cs1`, the manual score was 1 (active).

As for `O=S(=O)(Nc1cc(Cl)ccc1N1CCCCC1)c1cccs1`, the manual score was 1 (active).

On to `Cc1ccc(-c2n[nH]c(=S)n2/N=C/c2ccc(C)s2)cc1`, for which the manual score is 1 (active).

With `Oc1oc(-c2cccc3ccccc23)nc1/C=N/c1nccs1`, the manual score is 1 (active).

On to `COc1ccccc1N1CCN(C(=O)CCn2c(=O)[nH]c3ccsc3c2=O)CC1`, for which the manual score is 0.

With `Cc1ccc(CC(=O)N2CCN(c3cccc(C(F)(F)F)c3)CC2)cc1`, the manual score was 0.

In the case of `CCN(CC)c1ccc(/C=C2/C(=O)c3ccc(C(=O)O)cc3C2=O)cc1`, the manual score was 3.

In the case of `CC(C)OC(=O)/C(=C/c1cccnc1)NC(=O)c1ccccc1`, the manual score was 0.

As for `Cc1ccccc1C(=O)NC(=S)NCCc1ccccc1`, the manual score is 0.

As for `CCN(CC)CCn1c(=S)[nH]c2cc(Cl)ccc2c1=O`, the manual score is 0.5.

`O=C(O)CCCCCNc1nc2ncn(Cc3ccccc3)c2c(=O)[nH]1`: the manual score was 0.

As to `O=C1/C(=C\c2ccccn2)SC(=S)N1Nc1ncc(C(F)(F)F)cc1Cl`, the manual score was 0.

Regarding `CC(C)C(C)(C#N)NC(=O)CSc1ncnc2sc(-c3ccccc3)cc12` (stereo unspecified), the manual score was 0.

In the case of `CCn1c(-c2cc3c(C(F)(F)F)nn(C)c3s2)n[nH]c1=S`, the manual score was 0.

Consider `CCC(C)NC(=O)CSc1nc2ccccc2c(=O)n1Cc1ccc(OC)cc1` (stereo unspecified), for which the manual score is 1 (active).

On to `CCCSc1nnc(Nc2ccccc2C)s1`, for which the manual score is 0.

As to `CNC(=S)N/N=C1\C(=O)c2cccc3cccc1c23`, the manual score was 1 (active).

For `O=C(Nc1ccc(F)c(F)c1)NC1CCCCC1`, the manual score is 0.

On to `COc1ccc(OCc2nc(N)nc(Nc3ccccc3)n2)cc1`, for which the manual score is 0.

On to `O=C(N/N=C/c1ccc([N+](=O)[O-])s1)c1cccc(Br)c1`, for which the manual score is 0.5.

In the case of `C/C(=N/NC(=O)c1cc(Cl)ccc1O)C12CC3CC(CC(C3)C1)C2`, the manual score is 0.

For the compound `CCCC(=O)Nc1ccccc1N1CCN(C(=O)c2ccccc2)CC1`, the manual score is -1 (active).

As to `O=c1c2c(nc3c(-c4ccc(Cl)cc4)c[nH]n13)CCCC2`, the manual score was 1 (active).

As for `CN(C)c1ccc(/C=N\NC(=S)SCN2C(=O)C3CCC(C)(C2=O)C3(C)C)cc1` (stereo unspecified), the manual score was 0.5.

`COC(=O)c1ccc(CSc2nc3c(c(=O)n2-c2ccc(F)cc2)SCC3)o1`: the manual score was -1 (active).

Turning to `CCOc1ccccc1OCCCCCc1c(C)n[nH]c1C`, the manual score was 0.

For the compound `O=S(=O)(c1ccc(Cl)c(F)c1)N1CCC(c2nc(-c3ccncc3)no2)CC1`, the manual score was 0.

For `CC(/C=N/NC(=O)c1c(Br)cnn1C)=C\c1ccccc1`, the manual score is 0.

As for `O=c1c2ccccc2nc(-c2ccccc2)n1/N=C/c1ccc([N+](=O)[O-])cc1`, the manual score was 0.

Regarding `CCOC(=O)C(CC)Sc1nnc2cc(C)c3ccccc3n12` (stereo unspecified), the manual score is -1 (active).

`O=C(NC(=S)Nc1nc2c(s1)CCCC2)c1ccc(C(=O)c2ccccc2)cc1`: the manual score was 0.

For `COc1cccc(NC(=O)Nc2cccs2)c1`, the manual score is 0.

Turning to `COC(=O)c1cccc(NC(=S)Nc2cccc(Cl)c2Cl)c1`, the manual score is 1 (active).

On to `CCCCn1c(N)c(C(=S)NC(=O)CC(C)C)c(=O)n(C)c1=O`, for which the manual score was 1 (active).

With `COC(=O)c1c(NC(=O)Cc2cccs2)sc(C(=O)NC2CCCCC2)c1C`, the manual score is 0.

Take `CCNc1nnc(-c2ccc(C)cc2)o1`: the manual score is 0.

With `O=C(Cc1ccccc1)Nc1nc(-c2cccs2)cs1`, the manual score was 0.

Consider `CN(C)CCCOc1nc2c(c(=O)n(C)c(=O)n2C)n1C`, for which the manual score was 1.5.

Consider `O=C(NC(=S)NCc1ccc(-c2nc3ccccc3s2)cc1)c1ccco1`, for which the manual score is 1 (active).

Regarding `COc1ccc(C(=O)N/N=C/c2ccc3cccc(OCc4ccccc4)c3n2)cc1`, the manual score is 1 (active).

As for `CCCC(=O)Nc1ccc(NC(=O)C2CC2)cn1`, the manual score was 0.

Turning to `COC(=O)c1ccc(Cl)c(NC(=O)CN2CCN(C)CC2)c1`, the manual score is 0.

`CCN(CC)S(=O)(=O)c1cccc(S(=O)(=O)c2cccc(S(=O)(=O)N(CC)CC)c2)c1`: the manual score is 0.

Turning to `COc1ccc(NC(=S)SC)cc1OC`, the manual score was 0.

In the case of `O=C(NCc1ccccc1)c1ccc2c(=O)n(CCCN3CCCC3=O)c(=S)[nH]c2c1`, the manual score is 0.

In the case of `CCCCNC(=S)NC(=O)c1ccc(Cl)cc1Cl`, the manual score was 1 (active).

`c1ccc2c(NC3CCCC3)nnc(NC3CCCC3)c2c1`: the manual score is 0.

Regarding `O=c1c2cc(F)ccc2[nH]c(=S)n1CCCN1CCOCC1`, the manual score is 0.

In the case of `CCC/C(=N/NC(=O)c1csc(C)c1C)c1ccc(Cl)s1`, the manual score is 0.

For the compound `CCCc1nnc2n1N=C(c1ccc(OC)c(OC)c1)CS2`, the manual score is -0.5.

Consider `CCCCn1c(-c2csc3c2CCC(C)C3)n[nH]c1=S` (stereo unspecified), for which the manual score is 1 (active).
